The values below come from the supplement of paper PMC10849652.

Of roughly 7,900 targets only a part is listed; those with a hit were picked by preference. About 0.6% of all pairs of compound and target were hits. Unmarked numbers belong to inactive results.

UniProt Q9H4P4, sequence (Q9H4P4 whole entry, looked up): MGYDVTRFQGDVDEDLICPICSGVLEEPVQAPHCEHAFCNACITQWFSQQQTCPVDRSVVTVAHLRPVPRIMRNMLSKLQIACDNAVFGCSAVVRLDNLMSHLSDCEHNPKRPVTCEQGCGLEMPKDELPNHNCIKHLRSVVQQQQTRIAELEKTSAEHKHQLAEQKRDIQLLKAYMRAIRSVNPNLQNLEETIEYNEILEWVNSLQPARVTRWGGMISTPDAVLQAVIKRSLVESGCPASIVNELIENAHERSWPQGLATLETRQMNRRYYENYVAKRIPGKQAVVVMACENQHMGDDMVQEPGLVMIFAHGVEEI
UniProt Q96DM3, sequence (Q96DM3 whole entry, looked up): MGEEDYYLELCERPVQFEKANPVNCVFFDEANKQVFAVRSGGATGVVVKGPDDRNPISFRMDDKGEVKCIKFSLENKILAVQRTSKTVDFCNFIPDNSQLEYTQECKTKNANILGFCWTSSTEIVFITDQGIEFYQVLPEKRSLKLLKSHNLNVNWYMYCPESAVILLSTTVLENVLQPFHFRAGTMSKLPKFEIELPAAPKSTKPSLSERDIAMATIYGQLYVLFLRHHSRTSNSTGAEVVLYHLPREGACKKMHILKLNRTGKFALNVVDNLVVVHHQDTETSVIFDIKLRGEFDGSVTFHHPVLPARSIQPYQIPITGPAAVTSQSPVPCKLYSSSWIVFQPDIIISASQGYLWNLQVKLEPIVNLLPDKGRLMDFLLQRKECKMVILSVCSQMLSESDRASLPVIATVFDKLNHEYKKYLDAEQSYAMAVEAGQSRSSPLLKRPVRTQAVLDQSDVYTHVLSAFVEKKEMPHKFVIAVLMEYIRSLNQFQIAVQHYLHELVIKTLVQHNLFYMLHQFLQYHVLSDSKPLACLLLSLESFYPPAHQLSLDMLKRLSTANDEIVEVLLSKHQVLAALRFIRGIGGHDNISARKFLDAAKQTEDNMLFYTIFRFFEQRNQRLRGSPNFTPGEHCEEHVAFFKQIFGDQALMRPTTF
UniProt Q5VZM2, sequence (Q5VZM2 whole entry, looked up): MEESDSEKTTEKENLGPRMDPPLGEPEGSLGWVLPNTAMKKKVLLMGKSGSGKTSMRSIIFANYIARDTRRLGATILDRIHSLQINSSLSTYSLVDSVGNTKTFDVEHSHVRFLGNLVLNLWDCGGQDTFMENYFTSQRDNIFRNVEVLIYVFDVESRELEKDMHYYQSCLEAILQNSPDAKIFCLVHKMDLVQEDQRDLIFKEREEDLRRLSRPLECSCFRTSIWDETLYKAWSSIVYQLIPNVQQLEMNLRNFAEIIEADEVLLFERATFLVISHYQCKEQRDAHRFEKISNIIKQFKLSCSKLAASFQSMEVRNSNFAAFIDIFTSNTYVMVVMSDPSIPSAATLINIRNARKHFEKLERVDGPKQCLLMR
UniProt Q8NBX0, sequence (Q8NBX0 whole entry, looked up): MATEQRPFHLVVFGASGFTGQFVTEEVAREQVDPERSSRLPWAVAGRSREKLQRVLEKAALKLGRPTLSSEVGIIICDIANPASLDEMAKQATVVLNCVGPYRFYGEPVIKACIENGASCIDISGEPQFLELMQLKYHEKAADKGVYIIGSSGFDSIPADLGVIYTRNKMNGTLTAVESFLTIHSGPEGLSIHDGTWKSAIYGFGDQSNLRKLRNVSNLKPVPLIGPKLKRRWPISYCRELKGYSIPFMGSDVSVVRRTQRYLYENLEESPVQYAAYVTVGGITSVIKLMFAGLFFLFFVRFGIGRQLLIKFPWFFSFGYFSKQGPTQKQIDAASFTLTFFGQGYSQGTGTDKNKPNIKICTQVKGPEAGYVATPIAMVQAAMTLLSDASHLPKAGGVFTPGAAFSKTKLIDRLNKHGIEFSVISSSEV
UniProt Q96EE3, sequence (Q96EE3 whole entry, looked up): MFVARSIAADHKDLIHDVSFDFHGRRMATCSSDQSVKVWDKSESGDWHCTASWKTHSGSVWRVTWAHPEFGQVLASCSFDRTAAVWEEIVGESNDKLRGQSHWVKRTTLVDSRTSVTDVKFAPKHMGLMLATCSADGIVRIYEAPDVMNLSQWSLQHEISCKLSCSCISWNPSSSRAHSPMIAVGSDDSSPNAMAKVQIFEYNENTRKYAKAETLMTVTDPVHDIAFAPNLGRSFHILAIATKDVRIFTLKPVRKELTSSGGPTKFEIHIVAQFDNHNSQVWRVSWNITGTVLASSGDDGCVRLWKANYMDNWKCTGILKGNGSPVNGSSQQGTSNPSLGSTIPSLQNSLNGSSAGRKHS
UniProt Q9BUV8, sequence (Q9BUV8 whole entry, looked up): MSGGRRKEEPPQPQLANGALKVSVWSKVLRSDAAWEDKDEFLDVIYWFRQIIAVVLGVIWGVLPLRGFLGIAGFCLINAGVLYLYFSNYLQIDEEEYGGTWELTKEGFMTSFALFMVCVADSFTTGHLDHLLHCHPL
UniProt Q9GZR1, sequence (Q9GZR1 whole entry, looked up): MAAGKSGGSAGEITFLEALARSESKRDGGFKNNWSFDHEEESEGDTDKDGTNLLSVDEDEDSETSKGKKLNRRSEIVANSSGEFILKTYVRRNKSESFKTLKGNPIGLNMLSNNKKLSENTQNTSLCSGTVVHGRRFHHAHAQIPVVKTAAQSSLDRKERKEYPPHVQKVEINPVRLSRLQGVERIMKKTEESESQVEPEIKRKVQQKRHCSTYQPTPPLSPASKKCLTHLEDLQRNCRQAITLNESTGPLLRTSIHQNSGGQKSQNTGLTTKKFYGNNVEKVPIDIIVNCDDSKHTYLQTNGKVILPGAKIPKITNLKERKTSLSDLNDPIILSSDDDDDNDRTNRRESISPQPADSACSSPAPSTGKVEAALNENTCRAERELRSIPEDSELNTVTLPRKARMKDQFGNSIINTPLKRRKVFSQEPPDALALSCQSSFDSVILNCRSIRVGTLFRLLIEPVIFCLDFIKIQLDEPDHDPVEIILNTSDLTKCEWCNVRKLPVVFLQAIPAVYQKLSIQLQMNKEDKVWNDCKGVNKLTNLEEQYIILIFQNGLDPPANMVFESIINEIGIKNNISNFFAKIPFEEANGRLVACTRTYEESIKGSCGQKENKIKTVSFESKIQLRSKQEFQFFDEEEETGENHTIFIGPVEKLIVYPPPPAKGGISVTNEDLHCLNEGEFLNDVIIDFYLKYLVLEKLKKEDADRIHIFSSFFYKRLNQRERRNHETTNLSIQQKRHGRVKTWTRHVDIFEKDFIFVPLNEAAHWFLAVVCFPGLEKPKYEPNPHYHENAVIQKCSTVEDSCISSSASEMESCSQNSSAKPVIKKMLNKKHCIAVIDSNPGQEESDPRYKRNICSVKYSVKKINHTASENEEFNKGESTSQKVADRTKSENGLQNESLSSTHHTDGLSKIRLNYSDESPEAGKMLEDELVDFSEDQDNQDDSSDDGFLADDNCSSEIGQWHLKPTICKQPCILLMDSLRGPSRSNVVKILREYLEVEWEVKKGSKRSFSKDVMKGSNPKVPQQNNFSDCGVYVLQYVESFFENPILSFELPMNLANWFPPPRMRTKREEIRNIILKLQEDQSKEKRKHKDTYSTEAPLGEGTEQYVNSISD
UniProt Q9BVS4, sequence (Q9BVS4 whole entry, looked up): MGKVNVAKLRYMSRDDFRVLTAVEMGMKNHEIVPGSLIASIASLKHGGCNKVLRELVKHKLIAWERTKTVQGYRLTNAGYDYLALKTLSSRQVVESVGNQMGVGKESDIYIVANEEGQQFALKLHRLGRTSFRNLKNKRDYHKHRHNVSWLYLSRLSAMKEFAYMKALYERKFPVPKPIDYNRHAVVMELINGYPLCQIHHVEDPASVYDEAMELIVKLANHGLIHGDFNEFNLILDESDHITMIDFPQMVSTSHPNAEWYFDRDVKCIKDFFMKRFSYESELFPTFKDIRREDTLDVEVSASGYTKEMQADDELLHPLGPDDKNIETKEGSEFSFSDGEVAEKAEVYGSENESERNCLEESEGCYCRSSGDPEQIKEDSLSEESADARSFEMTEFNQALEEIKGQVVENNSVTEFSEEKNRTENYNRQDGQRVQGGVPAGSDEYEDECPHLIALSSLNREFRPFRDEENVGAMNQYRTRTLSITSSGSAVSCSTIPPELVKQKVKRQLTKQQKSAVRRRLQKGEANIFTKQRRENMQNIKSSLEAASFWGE
UniProt O95716, sequence (O95716 whole entry, looked up): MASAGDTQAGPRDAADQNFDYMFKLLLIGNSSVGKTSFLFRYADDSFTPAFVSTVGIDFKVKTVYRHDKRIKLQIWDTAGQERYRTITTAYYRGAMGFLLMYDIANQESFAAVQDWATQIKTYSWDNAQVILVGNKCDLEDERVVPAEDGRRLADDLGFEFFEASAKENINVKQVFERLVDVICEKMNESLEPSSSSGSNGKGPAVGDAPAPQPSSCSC
UniProt Q15349, sequence (Q15349 whole entry, looked up): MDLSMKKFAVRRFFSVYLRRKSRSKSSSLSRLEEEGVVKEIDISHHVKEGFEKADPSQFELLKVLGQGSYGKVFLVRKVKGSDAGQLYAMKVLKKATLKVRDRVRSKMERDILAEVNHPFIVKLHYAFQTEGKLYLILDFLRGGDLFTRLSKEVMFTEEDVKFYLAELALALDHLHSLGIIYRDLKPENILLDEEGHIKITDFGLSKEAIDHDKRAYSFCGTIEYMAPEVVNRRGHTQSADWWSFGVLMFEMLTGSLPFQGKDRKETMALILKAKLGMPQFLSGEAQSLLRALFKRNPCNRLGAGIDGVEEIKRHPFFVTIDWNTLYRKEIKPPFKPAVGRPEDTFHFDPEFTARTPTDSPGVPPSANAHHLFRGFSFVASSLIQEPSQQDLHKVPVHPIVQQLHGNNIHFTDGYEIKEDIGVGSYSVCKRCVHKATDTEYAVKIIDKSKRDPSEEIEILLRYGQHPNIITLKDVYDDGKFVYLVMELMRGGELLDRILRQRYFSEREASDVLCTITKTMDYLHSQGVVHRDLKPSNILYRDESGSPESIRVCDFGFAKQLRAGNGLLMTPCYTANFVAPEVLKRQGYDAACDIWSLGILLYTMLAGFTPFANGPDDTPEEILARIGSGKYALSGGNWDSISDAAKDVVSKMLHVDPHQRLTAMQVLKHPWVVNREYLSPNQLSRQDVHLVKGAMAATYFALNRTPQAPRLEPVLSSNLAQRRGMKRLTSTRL

Compound in this assay: C1=CC=C(C=C1)[C@H](COC2=CC3=C(C=C2)NC(=O)N3)NC(=O)C4=CC=CN(C4=O)CC5=CC(=C(C=C5)F)F
Nature of the assay: log2 fold change, soluble protein after heating vs DMSO (PISA); higher = thermal stabilisation; K562 cells, 10 uM, 30 min; active = over 0.2 and 3.5 SD of the protein, either way, in both replicates (recomputed). A digest of the protocol: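 K562 cells at 2×10^6 cells/mL were exposed to 10 μM compound for 30 min, then aliquots were heated for 3 min across 48°C-58°C, pooled, and extracted in PBS containing 0.5% NP-40 at 4°C. The supernatant after 21,000xg for 90 min was taken as soluble protein and measured by TMTpro 16plex LC-MS/MS with channel sums equalised. Thermal stability is reported relative to control samples, with values from duplicates. Fold changes are given on a log2 scale.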
Consider RRAGB (UniProt Q5VZM2), for which the log2 fold change was 0.046.
Under RIOK2 (UniProt Q9BVS4) stands 0.034; under RCOR3 isoform 3 (UniProt Q9P2K3), -0.139; under RAC1 (UniProt P63000), -0.046.
Consider SEH1L isoform 1 (UniProt Q96EE3), for which the log2 fold change is -0.003.
Consider RAB3D (UniProt O95716), for which the log2 fold change is 0.023.
As to RNF41 (UniProt Q9H4P4), the log2 fold change was 0.039.
Regarding RBM25 (UniProt P49756), the log2 fold change is -0.025.
For the target RHOXF2 (UniProt Q9BQY4), the log2 fold change was 0.004.
RPS13 (UniProt P62277): the log2 fold change was 0.142.
SAFB2 (UniProt K7EQU4): the log2 fold change was -0.338.
On to SENP6 (UniProt Q9GZR1), for which the log2 fold change was 0.023.
Turning to RCN3 (UniProt Q96D15), the log2 fold change was 0.016.
For SAFB2 (UniProt Q14151) the value was 0.051; for RMC1 (UniProt Q96DM3), -0.009; for RPS16 (UniProt P62249), 0.049.
On to RAPGEF4 (UniProt Q8WZA2), for which the log2 fold change is -0.038.
RNF187 (UniProt Q5TA31): the log2 fold change was -0.047.
As for SCCPDH (UniProt Q8NBX0), the log2 fold change was -0.047.
Regarding RBM8A (UniProt Q9Y5S9), the log2 fold change was -0.02.
Under RAB5IF isoform 5 (UniProt Q9BUV8) stands 0.003; under RNPS1 (UniProt Q15287), -0.019; under RPS6KA2 isoform 2 (UniProt Q15349), -0.016.
